Measured values as given in PubChem BioAssay AID436 (Emory University Molecular Libraries Screening Center, 2006).
The whole screen tested about 72,000 compounds, of which about 350 (0.49%) were called active. For the sample, actives were picked, then their nearest neighbours and some compounds at random. A number with no mark means an inactive call.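 Rule for the calls: active = activity remaining at or below 50% of control, provided the compound also passes the data quality filters; inactive = the rest, including low values that fail the filters.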

Target: Ubiquitin carboxyl-terminal hydrolase BAP1 (Homo sapiens) (UniProt Q92560)
Sequence (Q92560 whole entry, looked up): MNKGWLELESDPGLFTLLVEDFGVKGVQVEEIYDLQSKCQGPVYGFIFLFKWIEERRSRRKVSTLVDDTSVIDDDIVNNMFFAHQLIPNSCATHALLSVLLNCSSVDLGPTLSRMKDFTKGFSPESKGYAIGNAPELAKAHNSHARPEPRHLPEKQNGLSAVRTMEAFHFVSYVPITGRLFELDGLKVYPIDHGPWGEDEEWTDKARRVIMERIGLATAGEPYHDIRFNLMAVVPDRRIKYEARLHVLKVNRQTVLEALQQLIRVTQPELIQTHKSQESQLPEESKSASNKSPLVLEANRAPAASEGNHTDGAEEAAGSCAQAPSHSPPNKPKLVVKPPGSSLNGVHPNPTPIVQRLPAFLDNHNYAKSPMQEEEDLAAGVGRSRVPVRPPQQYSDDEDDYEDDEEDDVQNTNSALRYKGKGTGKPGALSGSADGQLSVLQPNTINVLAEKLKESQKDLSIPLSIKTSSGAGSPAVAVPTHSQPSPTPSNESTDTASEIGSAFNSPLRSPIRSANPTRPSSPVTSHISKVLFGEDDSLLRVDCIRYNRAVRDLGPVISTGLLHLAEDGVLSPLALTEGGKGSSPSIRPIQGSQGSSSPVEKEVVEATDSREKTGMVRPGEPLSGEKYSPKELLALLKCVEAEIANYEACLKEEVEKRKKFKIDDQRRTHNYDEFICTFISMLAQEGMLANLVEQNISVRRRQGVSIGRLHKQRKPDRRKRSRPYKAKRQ
Experiment: inhibitors of BAP1 deubiquitinase, primary screen, biochemical, Ub-AMC fluorescence, kinetic (AID 436);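 note: 100% = DMSO wells rate and 0% = substrate alone blank rate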
Settings: recombinant BAP1, Ub-AMC hydrolysis fluorescence kinetic; at 20 µM; active compounds read low

SMILES | activity remaining (% of control)
CC(C)C(=O)N1c2ccccc2NC2=C(C(=O)CC(c3ccccc3)C2)C1c1ccc(F)cc1 (stereo not drawn) | 63.6%
Cn1c(=N)n(CC(=O)c2ccco2)c2ccccc21 | 76.8%
CC(C)(C)c1ccc(OCC(O)CN2CCN(c3ccccc3F)CC2)cc1 (stereo not drawn) | 152%
Cc1ccc(S(=O)(=O)N(CC(O)CN2C(=O)NC(C)(C)C2=O)c2cccc([N+](=O)[O-])c2)cc1 (stereo not drawn) | 74.1%
COc1cccc(NS(=O)(=O)c2ccc3[nH]cc(C(=O)NCCCOC(C)C)c(=O)c3c2)c1 | 79.5%
Cc1nc(-c2ccc(NC(=O)c3cccc(Br)c3)cc2)cs1 | 162%
Cc1cccc(C(C)C)c1NC(=O)c1ccco1 | 233%
Cc1cc(=O)oc2cc(OC(=O)c3ccc([N+](=O)[O-])cc3Cl)ccc12 | 479%
CC(C)(C)c1ccc(C(=O)Nc2nnc(Cc3ccc(F)cc3)s2)cc1 | 75.1%
Nc1nnc(-c2ccccc2SCc2ccc(F)cc2)s1 | 68.2%
CNc1nonc1C(=O)O | 154%
COc1ccc(NC(=O)c2sc(-c3ccccc3)nc2C)cc1 | 117%
CCOC(=O)c1c(NC(=O)c2cccnc2)sc2c1CCCC2 | 131%
CCOC(=O)c1c(C)oc2ccc(N(C(=O)c3ccccc3)S(=O)(=O)c3ccc(Cl)c([N+](=O)[O-])c3)cc12 | 71%
Cc1cc(C)nc(NS(=O)(=O)c2ccc(NC(=O)c3ccc(F)cc3)cc2)n1 | 67.2%
O=C(O)CCCC(=O)NC1=NCCS1 | 91.1%
CCOC(=O)c1c(NC(=O)c2cc3ccccc3oc2=O)sc(C(=O)CC)c1C | 49.7%
Fc1ccc(-c2ccc(-c3nn4c(-c5ccco5)nnc4s3)o2)cc1 | 49.1% (active)
CCOC(=O)c1sc(NC(=O)C(CC)Sc2nccn2C)nc1C (stereo not drawn) | 90.3%
CN1C(=O)C(=O)/C(=C(/O)c2ccc(F)cc2)C1c1ccc(F)cc1 (stereo not drawn) | 58.4%
NC(=O)c1c(NC(=O)c2ccc(Oc3ccccc3)cc2)sc2c1CCCCC2 | 77.2%
O=C(Nc1cccc(-c2nc3ccccc3o2)c1)C1CCCCC1 | 79.6%
CC(C)(C)C(=O)Nc1ccc(C(=O)Nc2ccc(Sc3ccc([N+](=O)[O-])cc3)cc2)cc1 | 57.4%
CCOC(=O)C1C(=O)C=C(C=Cc2cccs2)CC1c1ccccc1 (stereo not drawn) | 107%
CCCCOC(=O)C1=C(C)NC2=C(C(=O)CCC2)C1c1ccc(OCC)c(OC)c1 (stereo not drawn) | 72.5%

SMILES | activity remaining (% of control)
CC(C)(C)n1nnnc1C(c1cccs1)N(Cc1cccnc1)CC1CCCO1 (stereo not drawn) | 80.9%
O=C(Nc1nc2c(s1)C(=O)CCC2)c1ccccc1Cl | 51.9%
COc1ccc(C2C(N3C(=O)c4cccc([N+](=O)[O-])c4C3=O)C(=O)N2c2ccc(C)c(C)c2)cc1OC (stereo not drawn) | 85.8%
Cc1cc(O)c2c(=O)c(-c3csc(C)n3)c(C(F)(F)F)oc2c1 | 130%
CCOc1ccc(CN(Cc2ccco2)C(c2cccs2)c2nnnn2C(C)(C)C)cc1 (stereo not drawn) | 36.6% (active)
COc1ccc(C2CC(c3c(-c4ccccc4)c4cc(Br)ccc4[nH]c3=O)=NN2C(=O)c2ccncc2)cc1 (stereo not drawn) | 97.8%
C[n+]1ccccc1C=Cc1ccccc1 | 120%
CC(=O)NCCN1C(=O)C(=O)/C(=C(/O)c2ccc(Cl)cc2)C1c1ccccc1F (stereo not drawn) | 108%
CC1=C(C(=O)OCCc2ccccc2)C(c2ccc([N+](=O)[O-])cc2)NC(=O)N1C (stereo not drawn) | 72.8%
S=c1[nH]nc(COc2ccccc2)o1 | 52.5%
COc1ccc(N2C(=O)CSC2c2cc(Br)ccc2OC)cc1 (stereo not drawn) | 80.4%
CC(C)(C)C(O)Cn1c(=N)n(Cc2ccc(Cl)cc2)c2ccccc21 (stereo not drawn) | 201%
COc1cc(C2CC(=O)Nc3c2cc(Br)c2ccccc32)cc(Br)c1OC (stereo not drawn) | 57.5%
O=C(Cc1cccc2ccccc12)Nc1ccccc1-c1nc2ccccc2s1 | 75.2%
O=C(CC(=O)Nc1ccc2c(c1)Cc1cc([N+](=O)[O-])ccc1-2)Nc1ccc2c(c1)Cc1cc([N+](=O)[O-])ccc1-2 | 74%
CCOc1ccccc1NC(=O)c1c(NC(=O)c2cccs2)sc2c1CCC(C)C2 (stereo not drawn) | 92.6%
COc1ccccc1NS(=O)(=O)c1cc(C(=O)c2ccc(Br)cc2)ccc1C | 78.7%
O=C(Oc1ccc2ccccc2c1Br)c1ccncc1 | 56.6%
COc1ccc(OC)c(NC(=O)c2cc(Cl)ccc2[N+](=O)[O-])c1 | 90.2%
CCc1ccc(OC(=O)c2cc3cc(Br)ccc3oc2=O)cc1 | 80.8%
O=c1oc2ccccc2cc1-c1nnc(-c2ccccc2)o1 | 380%
CC(=O)c1cccc(S(=O)(=O)N2CCC(n3nnc4cc(F)ccc43)CC2)c1 | 84.8%
O=C(Cn1c(=O)sc2ccccc21)Nc1nc2c(s1)CCCC2 | 79.8%
O=C(CSc1nc2sc3c(c2c(=O)[nH]1)CCCC3)NCc1ccccn1 | 170%
Cc1ccc(S(=O)(=O)N2CCC(N3CCCCCC3)CC2)cc1 | 79.2%

SMILES | activity remaining (% of control)
Cn1c(C(C)(O)C(O)(c2ccccc2)c2ccccc2)nc2ccccc21 (stereo not drawn) | 90.5%
CC(C)c1ccc2c(c1)c(SC(C)(C)C)c(CC(C)(C)C(=O)O)n2Cc1ccc(Cl)cc1 | 17.2% (active)
O=c1[nH]c2cc(Cl)ccc2c(-c2ccccc2)c1Sc1ncn[nH]1 | 98.9%
Cc1ccc[n+](CC(=O)c2ccc(Cl)cc2)c1C | 57.4%
Cn1c(C#CC(C)(C)O)cc2ccccc21 | 106%
O=C(Nc1ccc(-c2cn3ccccc3n2)cc1)c1ccc(Br)cc1 | 63.1%
CCCOc1ccc(C(=O)Nc2c(C)ccc3nsnc23)cc1 | 203%
Cc1cc(Br)ccc1N1C(=O)C2CCCCC2C1=O (stereo not drawn) | 93.8%
COc1ccc(CCNC(=O)c2cccc([N+](=O)[O-])c2C)cc1 | 86.2%
COc1ccc(-n2nc3cc(C)c(NC(=O)c4ccc(Br)o4)cc3n2)cc1 | 63%
CCCCOc1ccc(C(=O)Nc2nc3ccc4nc(C)sc4c3s2)cc1 | 167%
CCC(c1nnnn1C1CCCC1)N(Cc1cccs1)Cc1cc2cccc(C)c2[nH]c1=O (stereo not drawn) | 49.7% (active)
COc1ccc2cc(C(=O)Nc3cccc(C(F)(F)F)c3)c(=N)oc2c1 | 72.3%
O=C(Nc1ccccc1F)c1ccc([N+](=O)[O-])cc1Cl | 205%
CC(=O)NC(=O)c1cc2cc(Cl)ccc2oc1=Nc1ccc(C#N)cc1 | 84.2%
CCCOC(=O)c1ccc(NC(=O)c2ccc(OC)cc2)cc1 | 167%
Fc1ccc2nc(N3CCCCC3)sc2c1 | 108%
O=C(NCc1ccccc1)c1nn2c(C(F)(F)F)cc(-c3ccccc3)nc2c1Br | 70%
Cn1c(=O)[nH]c(=O)c2c1nc(N1CCOCC1)n2CCO | 159%
O=C(Nc1cccnc1)c1ccc(Cl)c([N+](=O)[O-])c1 | 66%
COc1ccc(-c2csc(NC(=O)c3ccc(S(=O)(=O)N4CC(C)CC(C)C4)cc3)n2)cc1C (stereo not drawn) | 92.9%
O=C1CC(Nc2ccc3ccccc3c2)C(=O)N1c1ccccc1 (stereo not drawn) | 163%
CC(=O)CCN1C(=O)C(=O)c2ccccc21 | 83.2%
